Test results: publication PMC10668032, “Altered binding affinity of SIX1-Q177R correlates with enhanced WNT5A and WNT pathway effector expression in Wilms tumor”
In all, about 33,000 sequences were measured (“e-score”: median about -0.053, highest 2% from about 0.38 on). The sample holds the highest values, similar sequences and a random draw of the others, so the mix is not that of the screen.

Biological target: T1, SIX1 homeodomain (reference allele) (human, UniProt Q15475 108-198)
T1 sequence: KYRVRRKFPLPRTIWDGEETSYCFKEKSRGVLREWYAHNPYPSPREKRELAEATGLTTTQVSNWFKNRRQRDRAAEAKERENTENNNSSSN
Assay: universal protein binding microarray; Universal all-10-mer PBM (8x60K, AMADID 030236), 300 nM GST-tagged protein, Alexa Fluor 488 anti-GST; buffer, salt, pH and temperature not stated (as in Berger); high values mean tight binding
Details: protein: ivt; tags: N-terminal GST; dsDNA, one strand shown
Outline: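 GST-tagged homeodomains were made by in vitro transcription/translation and quantified by anti-GST western blot against a recombinant GST standard curve. They were applied in duplicate at 300 nM final concentration to universal 'all 10-mer' protein binding microarrays (8×60K format). Binding was quantified as 8-mer E-scores with the Universal PBM Analysis Suite.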

Sequence | binding signal [E-score]
CTAGTATA | 0.242 ± 0.0487
GATACTTA | 0.401 ± 0.0667
GAGTAGAC | 0.214 ± 0.0128
GGATATAA | 0.352 ± 0.0244
ATACAACG | 0.152 ± 0.0326
GCGGTATA | 0.3752 ± 0.00298
AAGGATCA | 0.383 ± 0.00738
ATATGTAC | 0.244 ± 0.0293
CTATATAG | 0.182 ± 0.0165
GATCTGCC | 0.334 ± 0.00569
AGTAATAT | 0.236 ± 0.0691
TACACCTA | 0.304 ± 0.0311
ATATCTAC | 0.387 ± 0.0445
CTATCAAA | 0.258 ± 0.141
GATACCCC | 0.4957 ± 0.00126
AGGGGGGA | 0.206 ± 0.028
GAGACACC | 0.306 ± 0.032
ATCGTAGG | 0.16 ± 0.0377
GGCGATCA | 0.338 ± 0.00739
AATACTCG | 0.165 ± 0.0216
AGACGATA | 0.363 ± 0.0344
ACAGGATC | 0.283 ± 0.00359

Sequence | binding signal [E-score]
GATAGTGA | 0.231 ± 0.0159
CGGTGAGA | 0.253 ± 0.0378
CTAGATAG | 0.197 ± 0.0328
TGATATAA | 0.297 ± 0.032
CACACCAC | 0.206 ± 0.0597
GATCGTGC | 0.276 ± 0.0195
AAGGGATT | 0.188 ± 0.061
GTCGGATA | 0.407 ± 0.00687
ATTATGCG | 0.242 ± 0.0214
TATTCTCA | 0.19 ± 0.0783
ATATGTTC | 0.334 ± 0.0471
GCATACTA | 0.22 ± 0.00291
GGGTATGA | 0.27 ± 0.0161
GGCATATA | 0.29 ± 0.00948
GCTGATCC | 0.425 ± 0.0138
CCTTGATC | 0.243 ± 0.0361
ATACACGC | 0.328 ± 0.00888
ATGAAACC | 0.242 ± 0.0415
GGATCAGA | 0.414 ± 0.0101
AGGTGTTG | 0.2361 ± 0.00141
GAGATCAC | 0.368 ± 0.00856
ACACCAAC | 0.224 ± 0.00659

Sequence | binding signal [E-score]
TAGATGGA | 0.289 ± 0.00593
GGTGTAAC | 0.309 ± 0.00742
GGGTATTA | 0.393 ± 0.0546
GCTCATCC | 0.219 ± 0.00236
GATCGGCC | 0.255 ± 0.03
GACGATAC | 0.453 ± 0.00476
ATCCCGAT | 0.378 ± 0.0289
GCCCCTCC | 0.158 ± 0.185
CGTAATAC | 0.256 ± 0.0115
CGGTATAA | 0.294 ± 0.0192
CGATACAC | 0.418 ± 0.0108
AGGATCTC | 0.292 ± 0.0258
GATCTTGA | 0.269 ± 0.0237
ATCGATTC | 0.2 ± 0.0315
ACGGATCA | 0.43 ± 0.0139
ATGATCAG | 0.229 ± 0.031
CAGTAGTA | 0.154 ± 0.00593
CGCGATAC | 0.458 ± 0.000728
GTATTAAA | 0.246 ± 0.142
CACCGATC | 0.305 ± 0.0428
CCGATCCC | 0.412 ± 0.0499
ACGTATCC | 0.377 ± 0.0283

Sequence | binding signal [E-score]
ATCCTTGG | 0.189 ± 0.0361
GACGGATA | 0.35 ± 0.0364
AATATCTC | 0.274 ± 0.0766
CTATCAGA | 0.271 ± 0.0216
CGTATAAA | 0.219 ± 0.0801
GCGGATTA | 0.318 ± 0.0316
AGATCACT | 0.385 ± 0.0244
GTGTGATA | 0.411 ± 0.0318
CAGATCAA | 0.298 ± 0.00526
CTATCGCC | 0.179 ± 0.0265
GGATAATA | 0.328 ± 0.0761
ATCTCCGA | 0.258 ± 0.0265
AGTATCAG | 0.46 ± 0.0186
CATCCGGC | 0.226 ± 0.0528
ATCACCTA | 0.232 ± 0.0325
CGGTATTC | 0.319 ± 0.00856
GATAGGGA | 0.376 ± 0.00884
CACAGATA | 0.205 ± 0.00976
GGGTGTCA | 0.4698 ± 0.00156
AACCGATC | 0.335 ± 0.00772
ATCCGGGA | 0.295 ± 0.0471
